GLP-1R agonist: GLP-1 receptor (human) agonism. HEK293 GLP-1R CRE-luciferase, luminescence, 4-6 h; cells express a hypersensitive GLP-1R form. Potency, µM (top dose mostly 45.6 µM), for the others: at the top dose activation, hits mostly activators. hit rate 0.007% among 380,000; also: % of control where 0% means no effect
Target sequence (P43220 whole entry, looked up): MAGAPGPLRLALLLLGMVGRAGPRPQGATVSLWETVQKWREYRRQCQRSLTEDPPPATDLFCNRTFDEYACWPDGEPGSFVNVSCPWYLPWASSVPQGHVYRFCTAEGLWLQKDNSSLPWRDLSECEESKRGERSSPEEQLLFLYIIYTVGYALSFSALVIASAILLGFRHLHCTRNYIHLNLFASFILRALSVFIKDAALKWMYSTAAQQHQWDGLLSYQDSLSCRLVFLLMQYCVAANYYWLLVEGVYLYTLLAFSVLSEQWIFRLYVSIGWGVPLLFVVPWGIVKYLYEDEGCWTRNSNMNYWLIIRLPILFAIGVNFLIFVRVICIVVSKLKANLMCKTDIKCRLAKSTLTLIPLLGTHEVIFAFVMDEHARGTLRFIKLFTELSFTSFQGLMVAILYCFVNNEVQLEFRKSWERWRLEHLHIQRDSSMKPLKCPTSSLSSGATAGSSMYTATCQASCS
GLP-1R inv ag: inverse agonists of human GLP-1 receptor | P43220 | HEK293 GLP-1R CRE-luciferase, luminescence, 24 h; GLP-1R form is constitutively active | Potency, µM (doses to about 38.3 µM), without a hit: top-dose activity change, negative = inhibition, actives largely listed as inhibitors | hit rate 1.6% among 410,000 | AID 624417; also: % is scaled to controls: 0 for no effect and ±100 for the full control effect; nearly all actives have a fitted effect of over 55% in size
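HEK293 cells stably co-expressing constitutively active GLP-1R and a cAMP-responsive luciferase reporter were seeded in DMEM with 10% Nu serum, given compounds after 12 h, and incubated 24 h at 37 deg C. Luminescence was then read.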
HEK293 tox: cytotoxicity in counter-screen for GLP-1R inverse agonists; AID 624418; Potency, µM (series often up to 38.3 µM), for the others: top-dose activity change, negative = inhibition, usual class: inhibitors; hit rate 0.13% among 410,000; HEK293 cAMP-luciferase reporter cells, luminescence, 24 h;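 also: loss of luciferase light is scored as toxicity; % is scaled to controls: 0 for no effect and ±100 for the full control effect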
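Here, cytotoxicity is scored as loss of luminescence. The MLSMR collection was tested on cells seeded in medium containing 10% Nu serum, with a 24 hr compound exposure preceded by 12 hours of culture.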
* = called active by the depositor; ? = inconclusive; . = not tested or not shown. Sampled rows, rich in hits. Any-hit rate of the full collection: about 1.7%. Calls follow the shape of the dose curve; as a rule, active = well fitted curve in the direction sought with a large enough effect; inconclusive = small, poorly fitted or top-dose-only effect, or another doubt; inactive = no such curve, though single readings can be large; an effect the other way counts as inactive or inconclusive. Potency is read from the fitted curve at half-maximal effect.

SMILES	GLP-1R agonist	GLP-1R inv ag	HEK293 tox
O=C(CCS(=O)(=O)c1ccccc1)N(CCCN1CCOCC1)c1nc2ccc(F)cc2s1	6.1%	?	?
Cc1ccc(Cn2c(C(=O)O)c(CNCc3ccc(OC(C)C)cc3)c3ccc(C)cc32)cc1	-5.5%	12.6µM*	?
Cc1cc(C)c2ccc(N)nc2c1O	-21.6%	12.6µM*	?
O=C1NC[C@@H](CCCCN2C[C@H](Cc3ccc(O)cc3)N(Cc3ccccc3)C(=O)C2=O)N(CC2CCCCC2)C1=O	-2.9%	3.6%	-1.7%
O=C1c2ccccc2C2(c3ccccc3)NCCCN12 (stereo not drawn)	1.4%	19.0%	4.4%
COc1ccc(CNS(=O)(=O)CCNC(=O)c2ccc3c(c2)OCO3)cc1	17.9%	-19.7%	-1.3%
CC(=O)NCCC(=O)N1CCc2c([nH]c3ccccc23)C1c1cccc(Cl)c1 (stereo not drawn)	12.0%	5.01µM*	-16.2%
COc1ccc(C(=O)Nc2ccnn2C2CCN(C(C)CSC)CC2)cc1 (stereo not drawn)	8.3%	0.8%	-12.0%
CC1CCN(C(=O)CCCl)c2ccccc21 (stereo not drawn)	-2.8%	?	4.1%
NC(=O)C1CCN(C(=O)CCNS(=O)(=O)c2ccccc2F)CC1	-3.4%	11.3%	-9.3%
Cc1ccc(S(=O)(=O)N(C)C[C@@H]2OCc3cn(nn3)CCCC(=O)N([C@H](C)CO)C[C@H]2C)cc1	-6.0%	7.0%	7.7%
Oc1c(C(c2ccccc2)N2CCN(c3cccc(Cl)c3)CC2)sc2nc(-c3ccco3)nn12 (stereo not drawn)	.	?	-1.0%
O=C(CSc1nnc(C2CC2)n1C1CC1)c1ccc(Br)s1	-3.8%	-4.9%	8.5%
O=C(NCCCN1CCCC1)c1ccc2c(c1)N(Cc1ccccc1)CCS2	3.4%	?	4.47µM*
CCOC(=O)c1cccc(Nc2nc(C(=O)OCC)nc3ccccc23)c1	.	-15.1%	-26.9%
COc1ccccc1N(Cc1ccccc1)S(=O)(=O)c1cccc(C(=O)NC2CC(C)(C)NC(C)(C)C2)c1	-30.4%	5.01µM*	?
O=C(CC(C(=O)O)c1cccc(Cl)c1)c1ccccc1 (stereo not drawn)	-1.9%	15.2%	0.5%
CCOc1ccc(C(=O)/C=C/c2cn(CC(O)CN3CCc4ccccc43)c3ccccc23)cc1 (stereo not drawn)	-5.3%	?	31.1%
CCn1c2ccccc2c2cc(/C=N/n3cn[nH]c3=S)ccc21	-6.3%	?	?
COc1cccc(NC(=O)CN(C)C(=O)c2ccccc2OCc2c(C)noc2C)c1	8.5%	0.9%	-8.9%
COc1ccc2c(c1)c1c(c(=O)n(-c3ccccc3C)c(=O)n1CC(=O)N1CCCC1)n2C	0.1%	1.2%	-4.4%
CCOC(=O)c1c(-c2ccccc2)oc2ccc(NS(=O)(=O)c3ccccc3)cc12	.	?	2.2%
CCOc1ccc(OCC)c(NS(=O)(=O)c2c(C(=O)N3CCC(C)CC3)c(C)n(C)c2C)c1	.	0.6%	-16.7%
CCCCNC(=S)Nc1ccc2nc(N3CCN(CC)CC3)cc(C)c2c1	28.5%	?	?
COc1ccccc1-c1nnc(SCC(=O)NNC(=O)c2ccccc2F)n1C	-5.4%	2.3%	2.8%
SMILES	GLP-1R agonist	GLP-1R inv ag	HEK293 tox
Cc1ccccc1OCC(=O)NCCN(C)C	-3.3%	0.3%	0.3%
N=C1N(c2ccccc2)C(=S)C(=Nc2ccccc2)N1c1ccccc1	10.9%	12.6µM*	-0.6%
CC1Cc2ccccc2N1C(=O)CNCCCN(C)C (stereo not drawn)	-2.3%	?	-15.5%
Cc1ccccc1OCC(=O)OCc1cc(=O)n2ccsc2n1	.	15.9%	1.8%
CCN(CC)CCN1C(=O)c2ccccc2NC1c1ccc(Br)cc1 (stereo not drawn)	2.3%	10µM*	-3.3%
COc1ccc(N=C2C(=S)N(c3ccc(OC)cc3)C(=NS(=O)(=O)c3ccccc3)N2c2ccccc2)cc1	-1.1%	-23.3%	-12.5%
Cc1noc(C)c1S(=O)(=O)Nc1ccc2c(c1)C(=O)N([C@H](C)CO)C[C@H](C)[C@@H](CN(C)C(=O)Nc1ccc3c(c1)OCO3)O2	3.0%	0.3%	-0.8%
CCC(Cn1nnc2ccccc2c1=O)NC(=O)Nc1ccc(C)c(C)c1 (stereo not drawn)	.	-9.6%	-7.4%
O=C(CC(CC(=O)c1ccccc1)c1ccccn1)c1ccccc1	14.5%	10µM*	-0.9%
COc1ccc(-c2csc(C(C)(O)c3ccc(OC)cc3)n2)cc1 (stereo not drawn)	-0.8%	?	3.3%
Cc1ccc(Cl)cc1N1CCN(C(=O)c2ccc(CS(=O)Cc3ccc(Cl)cc3)o2)CC1 (stereo not drawn)	-5.0%	8.91µM*	-16.6%
Nc1ccn([C@@H]2O[C@H](CNCc3ccc(C#CCCO)cc3)[C@@H](O)[C@H]2O)c(=O)n1	10.0%	7.3%	1.8%
CCOC(=O)N1CCC(NC(=S)Nc2ccc3nc(N4CCN(CC)CC4)cc(C)c3c2)CC1	17.8%	8.91µM*	?
CCOC(=O)c1cc(-c2ccccc2C)nn1CC1CC(c2ccc(OC)cc2)=NO1 (stereo not drawn)	25.6%	11.2µM*	1.7%
CCCCOc1ccc(CSCCNC(=S)Nc2ccccc2)cc1	-4.2%	1.78µM*	3.16µM*
Cc1ccc2ncc(C(=O)Nc3ccc(F)cc3F)c(=O)n2c1	.	16.3%	1.4%
O=C(Cn1cc(SCc2ccc(C(F)(F)F)cc2)c2ccccc21)N1CCCCC1	.	-4.9%	0.7%
Fc1ccc(C2CC(c3ccco3)=NN2c2ccccc2)cc1 (stereo not drawn)	0.8%	6.31µM*	109.9%
CCN(c1ccccc1)S(=O)(=O)c1ccc(C(=O)N(CCCN(C)C)c2nc3cc4c(cc3s2)OCO4)cc1	9.3%	3.55µM*	?
Cc1ccc(-c2cc(C(F)(F)F)n3nc(C(=O)NCC45CC6CC(CC(C6)C4)C5)cc3n2)cc1	.	-16.1%	36.4%
CCN(CC)CC(=O)Nc1ccc2c(c1)N(C(=O)CN(CC)CC)c1ccccc1CC2	20.5%	38.6%	3.98µM*
CCOC(=O)C1CCCN(C(=O)Cn2nc(C)c3c(C)n(-c4ccccc4)nc3c2=O)C1 (stereo not drawn)	0.4%	-3.7%	-9.3%
CCCOc1ccc(CNC(=O)c2ccc3c(c2)N(Cc2ccccc2)CCS3)cc1	.	?	0.2%
Cc1cc([N+](=O)[O-])ccc1NC(c1nnc(-c2ccccc2)o1)c1ccccc1F (stereo not drawn)	.	10.5%	-4.9%
O=C(CN1CCN(CC(=O)Nc2ccc3c(c2)OC2(CCCCC2)O3)CC1)Nc1cccc(F)c1	-7.2%	10µM*	?
SMILES	GLP-1R agonist	GLP-1R inv ag	HEK293 tox
COc1ccccc1N(Cc1ccccc1)S(=O)(=O)c1cccc(C(=O)O)c1	-0.6%	-7.9%	0.1%
COC(=O)c1[nH]c2ccccc2c1NC(=O)CN1CCN(c2cccc(OC)c2)C(C)C1 (stereo not drawn)	6.8%	10µM*	-18.1%
O=c1c2sc(-c3ccccc3)cc2nc2n1CCC2	-17.9%	5.01µM*	1.6%
O=C(NC(NC(=S)Nc1ccccc1C(=O)O)C(Cl)(Cl)Cl)c1cccc([N+](=O)[O-])c1 (stereo not drawn)	-3.9%	-3.1%	-9.0%
CCCCN1C(=O)C(O)(CC(=O)c2ccco2)c2cc(Br)ccc21 (stereo not drawn)	18.1%	?	11.8%
COc1ccc2cc(CN(C)C(=O)CN3C(=O)NC4(CCCC4)C3=O)ccc2c1	22.5%	-7.0%	-6.5%
CCc1ncc(C(O)c2ccc(Cl)cc2)n1Cc1ccccc1 (stereo not drawn)	-8.0%	8.91µM*	-4.2%
COc1ccccc1CNC(=O)CSC(=S)N1CCCC1	9.4%	12.6%	-3.2%
COc1cc(C(=O)N(Cc2ccccc2)c2cccc(C)c2)ccc1OC(F)F	7.7%	11.2µM*	9.1%

Screening results from PubChem.
